{"source": "PubChem BioAssay (EPA / NIEHS)", "note": "Calls of active or inactive are those of the source. Rule for the calls: active = hit-call score of the fitted dose curve at least 0.9, where 1 is the maximum; inactive = score below 0.9."}
{"read-out": "TIMP metallopeptidase inhibitor 2 (TIMP2), TIMP2 (gene 7077)", "experiment": "BSK_KF3CT_TIMP2: BioMAP Diversity Plus: KF3CT Assay for TIMP metallopeptidase inhibitor 2 (TIMP2) Biomarker Activity (AID 2283071)", "settings": "primary human keratinocytes with fibroblasts; actives raise or lower the signal", "procedure": "BSK_KF3CT is a cell-based, multiplexed-readout assay that uses keratinocytes and foreskin fibroblasts, a human skin primary cell co-culture, with measurements taken at 24 hours after chemical dosing in a 96-well plate.BSK_KF3CT_TIMP2 is an assay component measured in the BSK_KF3CT assay. It measures TIMP-2 antibody related to regulation of gene expression using ELISA technology.Data from the assay component BSK_KF3CT_TIMP2 was analyzed into 1 assay endpoint. This assay endpoint, BSK_KF3CT_TIMP2, was analyzed with bidirectional fitting relative to DMSO as the negative control and baseline of activity. Using a type of binding reporter, gain or loss-of-signal activity can be used to understand changes in the signaling as they relate to the gene TIMP2. Furthermore, this assay endpoint can be referred to as a primary readout, because this assay has produced multiple assay endpoints where this one serves a signaling function. To generalize the intended target to other relatable targets, this assay endpoint is annotated to the protease inhibitor intended target family, where the subfamily is metalloproteinase inhibitor.\nThe levels of cell surface (or secreted, indicated by the prefix \"s\") biomarker endpoints were measured by ELISA. Overt cytotoxicity to cells in confluent adherent cultures (all systems other than the BT system) was assessed by measuring total protein levels using sulforhodamine B (SRB) staining in parallel cultures at the time of biomarker measurements, indicated as SRB endpoints. For proliferation assays for adherent cell types, individual cell types are cultured at sub-confluence and relative cell numbers quantified by SRB staining at time points optimized for each system (48 h: 3C and CASM3C systems; 72 h: BT and HDF3CGF systems; 96 h: SAg system). SRB was performed by staining cells with 0.1% SRB after fixation with 10% TCA and reading wells at 560 nm.Viability and proliferation of PBMC (T cells) was quantified by Alamar Blue reduction for the SAg and BT systems. For PBMC viability (referred to as PBMC Cytotoxicity within the assay endpoint names), cells were plated (75,000/well in a 96-well plate) and then chemical samples added for 1 h before addition of activators, SEB and TSST-1 (20 ng/mL final concentration each). Cells were incubated for 90 h. Then, Alamar Blue (20 uL/well) (Invitrogen, Cat DAL1100) was added for 6 h, and the plates were read with a fluorescence microplate reader at 546/580 nm (excitation/emission). For PBMC proliferation, cells were plated and activated as above but incubated for only 16 h prior to addition of Alamar Blue. Plates were read after 6 h."}
{"compound": "CN(C[C@@H](CC[N+]12CCC(C3CCCCC3)(CC1)CC2)c1ccc(Cl)c(Cl)c1)C(=O)c1cc(C(F)(F)F)cc(C(F)(F)F)c1", "AC50": "7.76 µM (active)"}
{"compound": "Clc1cc(Cl)c2c(c1)N=C1CCCCCN1C2", "outcome": "inactive"}
{"compound": "Cc1cn([C@H]2C[C@H](N=[N+]=[N-])[C@@H](CO)O2)c(=O)[nH]c1=O", "outcome": "inactive"}
{"compound": "O=C1O[C@H]([C@@H](O)CO)C(O)=C1O", "outcome": "inactive"}
{"compound": "c1ccc2ccccc2c1", "outcome": "inactive"}
{"compound": "CCCCCc1ccc(N)cc1", "AC50": "20.8 µM (active)"}
{"compound": "CC(=O)N1CCN(c2ccc(OC[C@H]3CO[C@](Cn4ccnc4)(c4ccc(Cl)cc4Cl)O3)cc2)CC1", "AC50": "31.5 µM (active)"}
{"compound": "c1ccc2n[nH]nc2c1", "outcome": "inactive"}
{"compound": "CC(C)(O)c1ccc(CNC(=O)c2cccnc2Oc2ccc3nonc3c2)cc1", "outcome": "inactive"}
{"compound": "CC[C@H](NC(=O)c1cc(F)ccc1NS(=O)(=O)c1cccc2cccnc12)c1ccccc1", "outcome": "inactive"}
{"compound": "Cc1ccc(C(C)C)cc1", "outcome": "inactive"}
{"compound": "CC/C(=C(/CC)c1ccc(O)cc1)c1ccc(O)cc1", "AC50": "29.1 µM (active)"}
{"compound": "Cc1occc1C(=O)Nc1ccc(C(=O)N2CCC(F)(F)/C(=C\\C(=O)N3CCC(N4CCCCC4)CC3)c3ccccc32)cc1", "outcome": "inactive"}
{"compound": "Cc1cc(F)ccc1-c1cc(N2CC[C@@H](O)[C@H]2CO)ncc1N(C)C(=O)C(C)(C)c1cc(C(F)(F)F)cc(C(F)(F)F)c1", "AC50": "12.4 µM (active)"}
{"compound": "Oc1ccccc1", "outcome": "inactive"}
{"compound": "CCO[Si](CCCNC(N)=O)(OCC)OCC", "outcome": "inactive"}
{"compound": "CCCCCCCCCCCO", "outcome": "inactive"}
{"compound": "CC(O)CC(C)(C)O", "note": "(stereo not given)", "outcome": "inactive"}
{"compound": "OC12N=C(c3ccccc3)SC1Cc1cc(Cl)ccc12", "note": "(stereo not given)", "outcome": "inactive"}
{"compound": "Cc1cc2c(cc1C(F)(F)F)N(C(=O)Nc1ccc(Oc3cccnc3C)nc1)CC2", "AC50": "23.8 µM (active)"}
{"compound": "CCCCOC(=O)c1ccc(O)cc1", "outcome": "inactive"}
{"compound": "CCN(CC)C(=O)c1cc(S(=O)(=O)Cc2ccccc2)c(N2CCC(c3ccccc3)CC2)cc1N(CC)CCN(C)C", "outcome": "inactive"}
{"compound": "O=C(Nc1ccc(Cl)cc1)Nc1ccc(Cl)c(Cl)c1", "outcome": "inactive"}
{"compound": "O=C(O)Cn1c(=O)n(Cc2ccc(Br)cc2F)c(=O)c2ccc(Cl)cc21", "outcome": "inactive"}
{"compound": "Oc1ccc2ccccc2c1", "outcome": "inactive"}
{"compound": "CCN(Cc1cccnc1)C(=O)c1cccc(Cl)c1[C@]1(C)C(=O)N(Cc2ccc(OC)cc2OC)c2ccc(Cl)cc21", "outcome": "inactive"}
{"compound": "CCOC(=O)O[C@H](C)OC(=O)c1ccc2c(c1)cc(C(=O)NC1CCN(C(C)C)CC1)n2Cc1cc(-c2ccc(Cl)s2)on1", "AC50": "7.43 µM (active)"}
{"compound": "CCCCCCCC[Si](OCC)(OCC)OCC", "outcome": "inactive"}
{"compound": "CC1(C)NC(=O)N(c2ccc([N+](=O)[O-])c(C(F)(F)F)c2)C1=O", "outcome": "inactive"}
{"compound": "O=c1c(-c2ccc(O)cc2)coc2cc(O)cc(O)c12", "outcome": "inactive"}
{"compound": "O=C(OCCCCCCOC(=O)c1ccccc1)c1ccccc1", "outcome": "inactive"}
{"compound": "Clc1ccccc1C(c1ccccc1)(c1ccccc1)n1ccnc1", "AC50": "10 µM (active)"}
{"compound": "CC1=CC(=O)/C(=C(/C)O)C(=O)O1", "outcome": "inactive"}
{"compound": "Cc1cccc2ccccc12", "outcome": "inactive"}
{"compound": "C[C@]12CC[C@@H]3c4ccc(O)cc4CC[C@H]3[C@@H]1CC[C@H]2O", "outcome": "inactive"}
{"compound": "CC(C)(C)c1cc(/C=C2\\SC(N)=NC2=O)cc(C(C)(C)C)c1O", "AC50": "11.5 µM (active)"}
{"compound": "C[C@]12CC[C@@H]3c4ccc(O)cc4CC[C@H]3[C@@H]1CCC2=O", "outcome": "inactive"}
{"compound": "COc1cccc([C@H](O)C2CCN(CCc3ccc(F)cc3)CC2)c1OC", "outcome": "inactive"}
{"compound": "NCc1cccc(C2CCN(C(=O)c3ccc(C#Cc4ccccc4F)o3)CC2)c1", "AC50": "8.8 µM (active)"}
{"compound": "O=CCCCC=O", "AC50": "26.2 µM (active)"}
